For eight compounds, outcome and AC50 results are on record in PubChem BioAssay (EPA / NIEHS).

Records with an inconclusive call do not appear. Calls of active or inactive are those of the source. Rule for the calls, unless noted: active = hit-call score of the fitted dose curve at least 0.9, where 1 is the maximum; inactive = score below 0.9.

For experiment [1], the target named is human Peroxisome Proliferator-activated Receptor delta (PPARd), PPARD (gene 5467) (UniProt Q03181). Briefly: ATG_PPARd_TRANS: Attagene TRANS-FACTORIAL HepG2 Assay for human Peroxisome Proliferator-activated Receptor delta (PPARd) (AID 2283002; active = hit-call score of the fitted dose curve at least 0.9, where 1 is the maximum). The procedure, abridged:
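Read-out is induced reporter mRNA, quantified by RT-PCR with fluorescent labelling and capillary electrophoresis after 24 h dosing. Cells are HepG2 transiently carrying multiple GAL4-UAS reporter units driven by exogenous NR-GAL4 chimeras; DMSO serves as baseline.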

Read-out in experiment [2]: Intercellular Adhesion Molecule 1 (ICAM1), ICAM1 (gene 3383)
Briefly: BSK_3C_ICAM1: BioMAP Diversity Plus: 3C Assay for Intercellular Adhesion Molecule 1 (ICAM1) Biomarker Activity (AID 2283003). The following applies: primary human endothelial cells (HUVEC); actives raise or lower the signal. In a few lines:
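ICAM-1 levels measured by ELISA after HUVEC cultures in the 3C system had been dosed for 24 h. Gain or loss of signal relative to DMSO was fitted in both directions.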

Experiment [3] can be described thus: BSK_3C_Proliferation: Cell Proliferation Assessment in the BioMAP Diversity Plus: 3C Assay (AID 2283006).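 For AC50: potency may reflect either rise or fall in cell number versus DMSO.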 The conditions noted are these: primary human endothelial cells (HUVEC). In a few lines:
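Read-out is total protein by SRB absorbance at 560 nm, taken as a proxy for relative cell number. Primary human umbilical vein endothelium cultured below confluence was dosed for 48 h, TCA-fixed and SRB-stained; curves were fitted bidirectionally versus DMSO.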

Experiment [4] addresses Nuclear receptor subfamily 1 group I member 2 (Homo sapiens) (UniProt O75469). Briefly: ATG_PXR_TRANS: Attagene TRANS-FACTORIAL HepG2 Assay for human Pregnane X Receptor (PXR) (AID 2283008; active = hit-call score of the fitted dose curve at least 0.9, where 1 is the maximum). In a few lines:
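Measures mRNA induction of a GAL4-UAS-driven reporter in human HepG2 cells transiently expressing PXR fused to Gal4, following 24 h treatment. DMSO served as negative control and baseline.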

Experiment [5] addresses Retinoic acid receptor RXR-alpha (Homo sapiens) (UniProt P19793). Briefly: ATG_RXRa_TRANS: Attagene TRANS-FACTORIAL HepG2 Assay for human Retinoid X Receptor alpha (RXRa) (AID 2283012; active = hit-call score of the fitted dose curve at least 0.9, where 1 is the maximum). In a few lines:
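Transient transfection of human HepG2 with multiple GAL4-UAS reporter constructs; 24 h compound exposure; total RNA isolated, reverse-transcribed, PCR-amplified, 6-FAM labelled, HpaI-cut, resolved by capillary electrophoresis. Positive-direction fit versus DMSO.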

Experiment [6] has as its target human Retinoid X Receptor beta (RXRb), RXRB (gene 6257) (UniProt P28702). Briefly: ATG_RXRb_TRANS: Attagene TRANS-FACTORIAL HepG2 Assay for human Retinoid X Receptor beta (RXRb) (AID 2283013; active = hit-call score of the fitted dose curve at least 0.9, where 1 is the maximum). In a few lines:
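Transfect HepG2 with GAL4-UAS multi-reporter constructs (chimeric NR-Gal4, TRANS format); dose compound 24 h; isolate RNA, RT-PCR, FAM primer extension, HpaI digest; quantify by capillary electrophoresis; positive direction vs DMSO.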

The target of experiment [7] is human Thyroid Receptor alpha (THRa1), THRA (gene 7067) (UniProt P10827). Briefly: ATG_THRa1_TRANS: Attagene TRANS-FACTORIAL HepG2 Assay for human Thyroid Receptor alpha (THRa1) (AID 2283014; active = hit-call score of the fitted dose curve at least 0.9, where 1 is the maximum). In a few lines: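 First, HepG2 cells receive multiple GAL4-UAS reporter units and the chimeric receptor. They are then dosed for 24 h, after which RNA is reverse-transcribed, amplified, labelled, HpaI-cut and sized by capillary electrophoresis; gain relative to DMSO is scored.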
Chain of human Thyroid Receptor alpha (THRa1), THRA (gene 7067) (P10827 whole entry, looked up, the tested form may be a part): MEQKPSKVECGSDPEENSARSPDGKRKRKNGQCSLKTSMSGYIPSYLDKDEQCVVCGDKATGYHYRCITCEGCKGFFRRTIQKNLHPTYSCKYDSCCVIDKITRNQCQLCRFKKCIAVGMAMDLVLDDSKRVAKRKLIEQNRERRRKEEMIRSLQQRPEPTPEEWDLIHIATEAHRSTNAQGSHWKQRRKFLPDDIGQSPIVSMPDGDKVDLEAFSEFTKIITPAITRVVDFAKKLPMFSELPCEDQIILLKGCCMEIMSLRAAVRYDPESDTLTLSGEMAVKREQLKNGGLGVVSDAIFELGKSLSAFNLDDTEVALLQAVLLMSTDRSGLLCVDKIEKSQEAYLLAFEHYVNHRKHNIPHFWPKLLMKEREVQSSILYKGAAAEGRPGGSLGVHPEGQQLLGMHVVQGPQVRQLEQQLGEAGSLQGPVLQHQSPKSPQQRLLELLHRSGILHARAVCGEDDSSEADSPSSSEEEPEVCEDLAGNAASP

Read-out in experiment [8]: E-selectin (Homo sapiens) (UniProt P16581)
The experiment can be described thus: BSK_3C_Eselectin: BioMAP Diversity Plus: 3C Assay for Eselectin Biomarker Activity (AID 2283015).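 For outcome: cell surface E-selectin protein quantified by ELISA 24 h after dosing.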 The following applies: primary human endothelial cells (HUVEC); actives raise or lower the signal. The procedure, abridged:
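Human vascular endothelium from umbilical vein is exposed to test chemicals for 24 h. E-selectin levels are read by ELISA and compared with DMSO controls.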

Read-out in experiment [9]: Interleukin-1 alpha (IL1a), IL1A (gene 3552)
Briefly: BSK_BE3C_IL1a: BioMAP Diversity Plus: BE3C Assay for Interleukin-1 alpha (IL1a) Biomarker Activity (AID 2283016). The conditions noted are these: primary human bronchial epithelial cells; actives raise or lower the signal. In a few lines: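 BE3C primary human bronchial epithelium; cpd 24 h; IL-1a by ELISA; bidirectional fit vs DMSO; parallel SRB (0.1% SRB, 10% TCA fix, 560 nm) for cytotoxicity.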

Read-out in experiment [10]: Monocyte Chemoattractant Protein-1 (MCP1), CCL2 (gene 6347)
The experiment can be described thus: BSK_3C_MCP1: BioMAP Diversity Plus: 3C Assay for Monocyte Chemoattractant Protein-1 (MCP1) Biomarker Activity (AID 2283017). The conditions noted are these: primary human endothelial cells (HUVEC); actives raise or lower the signal. The procedure, abridged: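 Endothelial cells from human umbilical vein are dosed with chemical, cultured 24 h, then assayed for MCP-1 by ELISA; both increases and decreases are modelled against DMSO controls.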

Read-out in experiment [11]: Monocyte Chemoattractant Protein-1 (MCP1), CCL2 (gene 6347)
The experiment can be described thus: BSK_4H_MCP1: BioMAP Diversity Plus: 4H Assay for Monocyte Chemoattractant Protein-1 (MCP1) Biomarker Activity (AID 2283018). The conditions noted are these: primary human endothelial cells (HUVEC); actives raise or lower the signal. The procedure, abridged:
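ELISA read-out of MCP-1 from human vascular endothelial primary cells taken at 24 hours after compound exposure. Activity was fitted in both directions relative to DMSO, which served as negative control.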

Read-out in experiment [12]: Human Leukocyte Antigen - DR isotype (HLADR), HLA-DRA (gene 3122)
Briefly: BSK_3C_HLADR: BioMAP Diversity Plus: 3C Assay for Human Leukocyte Antigen - DR isotype (HLADR) Biomarker Activity (AID 2283019).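 Note: ELISA of cell-surface HLA-DR on HUVEC 24 h after dosing.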 The following applies: primary human endothelial cells (HUVEC); actives raise or lower the signal. In a few lines:
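Endothelial cells from human umbilical vein are treated with test chemical; after 24 h, HLA-DR levels are measured by ELISA. Data are fitted in both directions using DMSO as the baseline.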

Experiment [13] deals with human Peroxisome Proliferator-activated Receptor alpha (PPARa), PPARA (gene 5465) (UniProt Q07869). Briefly: ATG_PPARa_TRANS: Attagene TRANS-FACTORIAL HepG2 Assay for human Peroxisome Proliferator-activated Receptor alpha (PPARa) (AID 2283001; active = hit-call score of the fitted dose curve at least 0.9, where 1 is the maximum;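 for AC50: potency for gain of reporter signal over DMSO so agonist or activator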). The procedure, abridged:
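Read-out is fluorescence of reporter cDNA fragments resolved by capillary electrophoresis after RT-PCR. Human HepG2 liver cells carried transfected PPARa-Gal4 chimera and GAL4-UAS reporter units, treated 24 h; activity scored as increase over DMSO.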

The target of experiment [14] is Peroxisome proliferator-activated receptor gamma (Homo sapiens) (UniProt P37231). The experiment can be described thus: ATG_PPARg_TRANS: Attagene TRANS-FACTORIAL HepG2 Assay for human Peroxisome Proliferator-activated Receptor-gamma (PPARg) (AID 2283007; active = hit-call score of the fitted dose curve at least 0.9, where 1 is the maximum). The procedure, abridged:
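Multiplexed reporter transcription units in HepG2, 24 h dosing, reporter transcripts quantified by fluorescent RT-PCR and capillary electrophoresis. Increase over DMSO scored.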

Read-out in experiment [15]: Interleukin-8 (IL8), CXCL8 (gene 3576)
Briefly: BSK_3C_IL8: BioMAP Diversity Plus: 3C Assay for Interleukin-8 (IL8) Biomarker Activity (AID 2283020). The conditions noted are these: primary human endothelial cells (HUVEC); actives raise or lower the signal. The procedure, abridged: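 ELISA read-out of IL-8 from human umbilical vein endothelium, measured 24 h after chemical dosing. Activity is expressed relative to DMSO negative control, with both increases and decreases fitted.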

For experiment [16], the target named is Retinoic acid receptor alpha (Homo sapiens) (UniProt P10276). The experiment can be described thus: ATG_RARa_TRANS: Attagene TRANS-FACTORIAL HepG2 Assay for human Retinoic Acid Receptor alpha (RARa) (AID 2283005; active = hit-call score of the fitted dose curve at least 0.9, where 1 is the maximum). In a few lines:
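Reporter transcripts, measured by RT-PCR with fluorescent labeling and capillary electrophoresis after 24 h dosing, reflect activity of an exogenous human RARa–GAL4 fusion in transiently transfected HepG2. Fitted for increase relative to DMSO.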

Experiment [17] concerns the target human Retinoic Acid Receptor gamma (RARg), RARG (gene 5916) (UniProt P13631). The experiment can be described thus: ATG_RARg_TRANS: Attagene TRANS-FACTORIAL HepG2 Assay for human Retinoic Acid Receptor gamma (RARg) (AID 2283009; active = hit-call score of the fitted dose curve at least 0.9, where 1 is the maximum). The procedure, abridged:
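Transient transfection of HepG2 with multi-reporter constructs, then 24 h chemical treatment. Total RNA isolated, reverse-transcribed, PCR-amplified, fluorescently labelled and resolved by capillary electrophoresis; activity scored as mRNA induction versus DMSO.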

The target in experiment [18] is human RAR-related Orphan Receptor gamma (RORg), RORC (gene 6097) (UniProt P51449). Briefly: ATG_RORg_TRANS: Attagene TRANS-FACTORIAL HepG2 Assay for human RAR-related Orphan Receptor gamma (RORg) (AID 2283011; active = hit-call score of the fitted dose curve at least 0.9, where 1 is the maximum). In a few lines:
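Activity is scored as increase in GAL4-UAS reporter mRNA over DMSO, detected by fluorescent RT-PCR and capillary electrophoresis in HepG2 cells transiently expressing a RORg-Gal4 chimera, 24 h after dosing.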

Chain of Peroxisome proliferator-activated receptor gamma (Homo sapiens) (P37231 whole entry, looked up): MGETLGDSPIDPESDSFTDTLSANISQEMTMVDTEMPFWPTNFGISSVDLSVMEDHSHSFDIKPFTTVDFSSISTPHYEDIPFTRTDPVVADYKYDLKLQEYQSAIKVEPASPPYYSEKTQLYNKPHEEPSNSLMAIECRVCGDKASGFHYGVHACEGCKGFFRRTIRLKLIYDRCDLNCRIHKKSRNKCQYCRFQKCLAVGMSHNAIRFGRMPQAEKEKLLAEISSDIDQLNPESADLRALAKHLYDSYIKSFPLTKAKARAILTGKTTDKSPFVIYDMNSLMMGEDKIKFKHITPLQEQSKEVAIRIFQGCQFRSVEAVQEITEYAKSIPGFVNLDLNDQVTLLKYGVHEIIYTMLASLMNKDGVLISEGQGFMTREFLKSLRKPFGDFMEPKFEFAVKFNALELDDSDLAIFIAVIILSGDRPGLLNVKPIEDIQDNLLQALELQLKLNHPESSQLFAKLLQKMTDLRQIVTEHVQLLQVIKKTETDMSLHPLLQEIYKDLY
Chain of human Peroxisome Proliferator-activated Receptor delta (PPARd), PPARD (gene 5467) (Q03181 whole entry, looked up, the tested form may be a part): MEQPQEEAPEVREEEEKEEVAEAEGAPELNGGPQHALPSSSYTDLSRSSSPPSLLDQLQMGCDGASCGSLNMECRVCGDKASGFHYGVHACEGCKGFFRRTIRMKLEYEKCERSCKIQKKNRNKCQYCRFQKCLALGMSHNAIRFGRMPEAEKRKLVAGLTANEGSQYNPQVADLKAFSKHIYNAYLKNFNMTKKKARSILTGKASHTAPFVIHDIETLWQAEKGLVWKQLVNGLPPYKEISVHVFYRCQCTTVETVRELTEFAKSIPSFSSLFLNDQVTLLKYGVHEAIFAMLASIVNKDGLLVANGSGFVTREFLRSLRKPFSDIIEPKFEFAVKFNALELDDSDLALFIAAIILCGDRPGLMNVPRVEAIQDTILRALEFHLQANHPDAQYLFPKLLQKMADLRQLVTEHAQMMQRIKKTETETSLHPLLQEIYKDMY
Chain of human Retinoid X Receptor beta (RXRb), RXRB (gene 6257) (P28702 whole entry, looked up, the tested form may be a part): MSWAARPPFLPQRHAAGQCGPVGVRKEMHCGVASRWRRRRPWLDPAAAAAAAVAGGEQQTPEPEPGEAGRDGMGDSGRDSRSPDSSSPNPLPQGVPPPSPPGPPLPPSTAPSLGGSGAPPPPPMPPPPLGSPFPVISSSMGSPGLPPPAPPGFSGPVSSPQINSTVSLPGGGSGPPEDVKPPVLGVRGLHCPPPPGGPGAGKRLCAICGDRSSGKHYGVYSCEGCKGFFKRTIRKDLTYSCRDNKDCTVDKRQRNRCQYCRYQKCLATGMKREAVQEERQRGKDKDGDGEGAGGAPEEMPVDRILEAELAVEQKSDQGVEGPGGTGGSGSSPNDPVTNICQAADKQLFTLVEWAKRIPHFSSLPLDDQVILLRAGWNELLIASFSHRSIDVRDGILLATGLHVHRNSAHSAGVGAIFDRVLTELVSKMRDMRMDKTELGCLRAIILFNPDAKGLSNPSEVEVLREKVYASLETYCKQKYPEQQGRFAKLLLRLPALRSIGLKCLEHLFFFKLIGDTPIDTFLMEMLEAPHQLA
Chain of E-selectin (Homo sapiens) (P16581 whole entry, looked up): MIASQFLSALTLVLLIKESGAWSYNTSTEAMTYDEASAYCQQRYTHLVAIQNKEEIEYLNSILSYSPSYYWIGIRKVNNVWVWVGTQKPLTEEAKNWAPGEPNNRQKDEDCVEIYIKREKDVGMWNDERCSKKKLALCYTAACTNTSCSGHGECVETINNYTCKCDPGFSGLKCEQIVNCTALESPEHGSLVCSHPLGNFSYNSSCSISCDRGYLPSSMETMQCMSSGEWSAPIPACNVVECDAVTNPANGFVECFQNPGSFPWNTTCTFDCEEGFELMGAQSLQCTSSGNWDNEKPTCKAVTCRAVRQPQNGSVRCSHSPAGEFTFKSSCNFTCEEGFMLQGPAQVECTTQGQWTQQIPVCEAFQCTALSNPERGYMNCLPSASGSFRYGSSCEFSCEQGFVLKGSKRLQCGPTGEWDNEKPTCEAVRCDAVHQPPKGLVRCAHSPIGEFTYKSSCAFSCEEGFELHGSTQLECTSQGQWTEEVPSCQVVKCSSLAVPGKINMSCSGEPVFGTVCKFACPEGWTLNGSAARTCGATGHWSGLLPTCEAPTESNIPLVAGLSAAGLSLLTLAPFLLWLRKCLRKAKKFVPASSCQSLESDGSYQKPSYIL
Chain of Nuclear receptor subfamily 1 group I member 2 (Homo sapiens) (O75469 whole entry, looked up, the tested form may be a part): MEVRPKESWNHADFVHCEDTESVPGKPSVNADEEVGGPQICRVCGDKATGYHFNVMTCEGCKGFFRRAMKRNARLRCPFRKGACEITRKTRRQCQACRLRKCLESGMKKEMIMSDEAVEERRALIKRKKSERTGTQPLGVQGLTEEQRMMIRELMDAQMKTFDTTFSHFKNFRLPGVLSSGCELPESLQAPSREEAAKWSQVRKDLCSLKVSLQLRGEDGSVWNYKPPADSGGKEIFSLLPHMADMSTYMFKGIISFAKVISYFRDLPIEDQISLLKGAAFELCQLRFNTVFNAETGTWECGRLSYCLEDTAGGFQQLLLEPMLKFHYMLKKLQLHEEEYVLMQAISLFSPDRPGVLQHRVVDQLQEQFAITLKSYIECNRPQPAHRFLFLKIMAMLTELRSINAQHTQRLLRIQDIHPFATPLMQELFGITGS
Chain of human Peroxisome Proliferator-activated Receptor alpha (PPARa), PPARA (gene 5465) (Q07869 whole entry, looked up, the tested form may be a part): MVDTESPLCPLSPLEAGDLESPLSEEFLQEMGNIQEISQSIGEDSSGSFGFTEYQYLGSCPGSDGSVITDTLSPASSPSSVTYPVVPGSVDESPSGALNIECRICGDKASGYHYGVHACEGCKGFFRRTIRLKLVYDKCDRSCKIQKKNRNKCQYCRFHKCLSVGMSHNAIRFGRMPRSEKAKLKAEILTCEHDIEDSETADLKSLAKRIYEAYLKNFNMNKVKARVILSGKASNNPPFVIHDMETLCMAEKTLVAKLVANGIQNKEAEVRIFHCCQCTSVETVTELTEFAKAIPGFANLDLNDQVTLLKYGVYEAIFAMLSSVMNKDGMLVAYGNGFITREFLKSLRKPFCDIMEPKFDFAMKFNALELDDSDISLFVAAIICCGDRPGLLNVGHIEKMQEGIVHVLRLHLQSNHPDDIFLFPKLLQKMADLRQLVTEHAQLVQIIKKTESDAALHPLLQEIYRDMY
Chain of Retinoic acid receptor RXR-alpha (Homo sapiens) (P19793 whole entry, looked up, the tested form may be a part): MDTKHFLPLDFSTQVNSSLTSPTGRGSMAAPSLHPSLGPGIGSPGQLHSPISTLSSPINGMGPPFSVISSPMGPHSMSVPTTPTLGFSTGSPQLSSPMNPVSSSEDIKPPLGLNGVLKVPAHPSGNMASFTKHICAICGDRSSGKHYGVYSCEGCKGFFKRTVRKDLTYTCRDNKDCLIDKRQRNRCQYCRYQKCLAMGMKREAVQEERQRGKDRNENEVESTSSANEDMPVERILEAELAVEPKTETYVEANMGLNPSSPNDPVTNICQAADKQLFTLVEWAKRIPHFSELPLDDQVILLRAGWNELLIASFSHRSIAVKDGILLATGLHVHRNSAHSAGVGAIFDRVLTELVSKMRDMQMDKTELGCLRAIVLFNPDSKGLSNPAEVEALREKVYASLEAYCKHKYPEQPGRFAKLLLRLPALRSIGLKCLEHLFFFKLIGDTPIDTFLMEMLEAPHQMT
Chain of human Retinoic Acid Receptor gamma (RARg), RARG (gene 5916) (P13631 whole entry, looked up): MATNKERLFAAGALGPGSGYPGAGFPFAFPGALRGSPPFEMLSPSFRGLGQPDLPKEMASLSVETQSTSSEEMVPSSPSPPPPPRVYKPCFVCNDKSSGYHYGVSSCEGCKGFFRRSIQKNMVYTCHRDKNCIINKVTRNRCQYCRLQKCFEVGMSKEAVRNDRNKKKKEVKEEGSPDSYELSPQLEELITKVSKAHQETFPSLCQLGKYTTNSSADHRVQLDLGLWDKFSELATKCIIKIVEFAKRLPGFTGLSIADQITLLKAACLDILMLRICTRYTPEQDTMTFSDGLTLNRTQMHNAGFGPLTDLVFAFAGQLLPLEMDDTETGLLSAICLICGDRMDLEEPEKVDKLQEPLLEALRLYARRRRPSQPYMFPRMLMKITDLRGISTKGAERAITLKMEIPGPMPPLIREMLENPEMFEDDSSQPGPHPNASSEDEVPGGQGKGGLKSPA
Chain of human RAR-related Orphan Receptor gamma (RORg), RORC (gene 6097) (P51449 whole entry, looked up, the tested form may be a part): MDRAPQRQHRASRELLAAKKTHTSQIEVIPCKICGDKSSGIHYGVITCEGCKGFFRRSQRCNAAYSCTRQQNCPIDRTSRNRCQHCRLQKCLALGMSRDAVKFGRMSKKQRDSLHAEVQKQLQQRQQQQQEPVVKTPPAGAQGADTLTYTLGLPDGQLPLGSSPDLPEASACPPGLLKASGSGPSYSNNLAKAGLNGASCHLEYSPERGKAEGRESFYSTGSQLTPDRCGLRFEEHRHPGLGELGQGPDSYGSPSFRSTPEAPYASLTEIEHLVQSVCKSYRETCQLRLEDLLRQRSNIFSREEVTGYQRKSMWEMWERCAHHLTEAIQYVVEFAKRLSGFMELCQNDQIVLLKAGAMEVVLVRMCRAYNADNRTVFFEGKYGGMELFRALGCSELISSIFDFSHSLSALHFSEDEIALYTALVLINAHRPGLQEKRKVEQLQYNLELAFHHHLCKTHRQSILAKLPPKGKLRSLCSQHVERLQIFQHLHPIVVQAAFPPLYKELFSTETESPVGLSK

Consider `Cc1ccc(N(C)C)cc1`, for which the compound was called inactive in experiment [1], in experiment [2], in experiment [3], in experiment [4], in [5] and in [6]. For the same compound, the compound was classed as inactive in experiment [7], in experiment [8], in [9], in [10], in experiment [11] and in [12].
With `C=CCc1ccc(O)c(OC)c1`, the compound was classed as inactive in experiment [13], in [2], in experiment [3], in experiment [5], in experiment [8] and in experiment [9]. The outcome in [10] and in experiment [12] was inactive. The values for the AC50 in experiment [14], in experiment [4] and in [6] were 40.5 µM (active), 38.5 µM (active) and 63.2 µM (active), respectively.
With `NC(=O)Cn1c(=O)cc(CCN2CCN(c3nccc4sccc34)CC2)c2ccc(F)cc21`, the result in experiment [1], in [2], in [14], in experiment [4], in experiment [5] and in experiment [8] was inactive. Further, the outcome in experiment [9], in experiment [10], in experiment [12] and in experiment [15] was inactive. Moreover, in experiment [3], the AC50 (in general, the midpoint of the concentration-response curve, whichever way the signal moves) is 0.148 µM (active).
Take `CN[C@H]1CC[C@@H](c2ccc(Cl)c(Cl)c2)c2ccc(S(N)(=O)=O)cc21`: the compound was classed as inactive in [1], in [14] and in experiment [4]. In addition, the AC50 in experiment [2] was 30.9 µM (active); in [3] it was 6.14 µM (active); in [8] it was 30.6 µM (active); in experiment [9], 30.3 µM (active); in [10], 27.5 µM (active); in experiment [15], 23.9 µM (active).
In the case of `c1cc(-c2ccncc2)ccn1`, the outcome in [2], in experiment [16], in experiment [3], in experiment [17], in [8] and in [9] was inactive. Further, the outcome in experiment [10] was inactive.
Consider `Cc1cccc(C)c1O`, for which the outcome in [13], in experiment [2], in [3], in [4], in [17] and in experiment [18] was inactive. Also, the call in [5], in experiment [6], in experiment [7], in [8], in experiment [9] and in [10] was inactive. Besides, the outcome in [15] was inactive.
`CCCCCCCCCCCCCO`: the AC50 is 24.3 µM (active) in experiment [13]; 37.5 µM (active) in experiment [2]; 14.9 µM (active) in experiment [3]; 58.9 µM (active) in [6]; 37.8 µM (active) in experiment [8]; 39 µM (active) in experiment [10]. Moreover, the results for the AC50 in experiment [11] and in experiment [15] were 37.6 µM (active) and 37 µM (active), respectively. In addition, the call in experiment [14], in [4], in [5] and in experiment [9] was inactive.
Take `Cc1ccc(Cl)cc1`: the compound was classed as inactive in experiment [1], in [2], in experiment [3], in [14], in [4] and in experiment [5]. The result in experiment [8], in experiment [9], in experiment [10], in [11], in [12] and in [15] was inactive.
